We go through 55 molecules from ChEMBL document CHEMBL3988442, “University of Dundee, Small-Polar-MMV Screening Library” (2021).

Each structure is given as a SMILES string. The campaign covered roughly 48,000 compounds. About 13,000 (27%) showed an effect of 50% or more. The list shows a part of the results.

This assay relates to Wolbachia pipientis. Nature of the assay: Anti-Wolbachia Cell-Based Screen. The class given is functional. On the set-up: scale not given: in the data most compounds retested in dose-response had high values. As to conditions: 5 µM.
For the molecule `Cc1cc(Cn2cc(C(C)Cc3ccc4c(c3)OCO4)nn2)n[nH]1` (stereo not given), the “Percent Effect” value was 3.819%.

Consider `CC(C)(O)c1cn(C2CCN(C(=O)CCc3ccncc3)CC2)nn1`, for which the “Percent Effect” value is given as -4.68%. To `O=C(Cc1csc(-c2ccccc2)n1)N[C@@H](C(=O)O)c1ccccc1` belongs 112.5%; to `Cc1csc(NC(=O)c2cccnc2N2CCOCC2)n1`, -18.32%. For `O=C(O)C(F)(F)F.O=C(c1ccccc1)N1C[C@@H]2CCCO[C@@H]2[C@H](N2CCOCC2)C1` the value was -6.046%; for `O=S1(=O)CCC(c2nnc(-c3cnc4onc(C5CC5)c4c3)o2)C1` (stereo not given), -6.363%; for `CC(C)Nc1ncc(-c2ccncc2)c([C@@H]2CCCO2)n1`, 174%. To `OCC(O)CSCc1cn(-c2ccc(Cl)c(Cl)c2)nn1` (stereo not given) belongs -1.515%.

As to `COc1ncc(C)cc1NC(=O)CCc1ccccn1`, the “Percent Effect” value is -10.54%. For `O=C(CN1CCOCC1CC(=O)c1ccco1)NCc1ccccn1` (stereo not given) the value was -22.29%. For `Cc1noc(C(C)Nc2ccc(N3CCOCC3)cc2C)n1` (stereo not given) the value was 200.3%. On to `CC(C)n1c(C2CCCN(CC(=O)NC3CC3)C2)nc2ccccc21` (stereo not given), for which the “Percent Effect” value was found to be -1.015%.

For `CCS(=O)(=O)N1Cc2nccn2CC(Cn2cccn2)C1` (stereo not given), the “Percent Effect” value turned out to be 103.5%.

With `CCOc1ccnc(NCCc2nc(C)cc(=O)[nH]2)n1`, the “Percent Effect” value was determined as 25.33%. For `CS(=O)(=O)NC1CCCN(C(=O)Nc2cccnc2N2CCCC2)C1` (stereo not given) the value was 111.1%; for `CCc1nnc(NC(=O)N(CCOC)Cc2ccc(C)o2)s1`, -17.47%. To `COCCC1(CO)CCCN(Cc2ccc(C(F)(F)F)cc2)C1` (stereo not given) belongs -12.26%. To `CC(=O)Nc1nc2c(s1)C1(CCN(C)CC1)Nc1ccccc1S2` belongs 104.1%.

Consider `O=C(NC1CCCC1)[C@H]1C[C@H]2OCC[C@H]2N(Cc2ccoc2)C1.O=C(O)C(F)(F)F`, for which the “Percent Effect” value is 13.19%.

As to `Cc1nnc(N2C[C@H](C(=O)NCC3CC3)[C@@H]3CCO[C@@H]3C2)s1.O=C(O)C(F)(F)F`, the “Percent Effect” value is recorded as 0.08379%.

On to `Cl.Cl.O=C(NCc1cncc2c1CCN(C1CCOCC1)C2)c1ccno1`, for which the “Percent Effect” value is 114.6%.

As to `O=S(=O)(NCC1(O)CCOc2ccccc21)c1ccc(Br)s1` (stereo not given), the “Percent Effect” value amounted to -8.06%. Turning to `Cc1cnn(CC(=O)N2CCCN(c3ncccc3C#N)CC2)c1`, the “Percent Effect” value is recorded as 99.25%. To `Cc1ccccc1N1CCN(C(=O)c2cnc(N(C)C)nc2C)C(C)C1` (stereo not given) belongs 26.11%. To `CCn1cnnc1CNC(=O)N(C)Cc1ccc(F)c(F)c1` belongs -10.5%; to `CC(C(=O)Nc1ccc(N2CCOCC2)nc1)n1cncn1` (stereo not given), 104.2%; to `c1cc(-c2ccn(CCN3CCCC3)n2)cc(-c2nccs2)c1`, -3.86%. For `CC(C)c1nc(CN(C)C(=O)CNS(=O)(=O)c2cccs2)no1` the value was -26.42%; for `COc1cc(CNC2CCCc3c2cnn3C)cc(OC)c1.Cl` (stereo not given), 0.06204%; for `Cc1cc(S(=O)(=O)N2CCC(S(C)(=O)=O)C2)ccc1F` (stereo not given), 74.96%.

Consider `N#Cc1cc(F)c(NCCc2ccc(S(N)(=O)=O)cc2)c(F)c1`, for which the “Percent Effect” value is 2.812%. To `O=C(CNc1cc2c(cc1Cl)OCCO2)NCC(F)(F)F` belongs 19.2%. To `CC(=O)N1CCN(C(=O)CCNc2snc(Cl)c2C#N)CC1` belongs -5.282%; to `O=C(c1cccc(Cl)c1Cl)N1CCN(CC(O)Cn2cccn2)CC1` (stereo not given), -7.394%; to `CS(=O)(=O)NC1CCN(C(=O)c2ccc(Br)cc2)C1` (stereo not given), 2.662%. For `COc1ccccc1OCC(=O)Nc1ncccc1Cl` the value was -0.249%.

`OC(CN(Cc1ccccc1)Cc1cccnc1)c1cccs1` (stereo not given): the “Percent Effect” value is -7.082%. In the case of `Cc1csc(N2CCN(CC(=O)Nc3c(C)n[nH]c3C)CC2C)n1` (stereo not given), the “Percent Effect” value is 7.256%. For `COCC(=O)N1CCC(c2nc3ccc(N4CCCC4)cn3n2)CC1.O=C(O)C(F)(F)F` the value was -11.72%; for `C=C(C)CN1CCOC(Cn2cncn2)C1` (stereo not given), -5.235%. Regarding `CN(C)C(=O)CN1CCC2(CCCN(Cc3ccsc3)C2)C1=O` (stereo not given), the “Percent Effect” value is -8.794%.

Consider `COCCCNc1nccc(-c2c[nH][nH]c2=O)n1`, for which the “Percent Effect” value is listed as 1.466%. With `Cn1cnc(S(=O)(=O)NCCN2CCCCCC2=O)c1Cl`, the “Percent Effect” value is on record as -2.808%.

Regarding `CN(Cc1ccccc1Cl)C(C(=O)O)c1ccc(F)c(CO)c1` (stereo not given), the “Percent Effect” value worked out at -0.8463%. For the molecule `O=C(CCS(=O)(=O)C1CCCC1)NCCc1cccnc1`, the “Percent Effect” value is recorded as 3.812%.

Take `CCCS(=O)(=O)NC1CCc2c(ccc(=O)n2CC2CC2)C1` (stereo not given): the “Percent Effect” value was -27.38%. For `Cc1cscc1C(=O)Nc1cncnc1N(C)C` the value was -5.667%; for `Cc1cc(CN(C)C(=O)NC2CCC(O)CC2)no1` (stereo not given), -5.162%. To `CN(Cc1nccn1C)C(=O)c1cccc(CCC(C)(C)O)c1` belongs -1.939%. To `O=C(NCc1nnc2n1CCC2)c1ccc(Br)s1` belongs 111.9%; to `CC(C)Nc1cc(N2CCC(n3cc(C4CC4)nn3)CC2)ncn1`, 77.15%; to `Cn1cc(CN2C[C@@H]3COC[C@]3(COCC3CC3)C2)cn1.O=C(O)C(F)(F)F`, 100.8%.

For the molecule `OCCCNC1CCc2cc3c(cc21)OCCO3` (stereo not given), the “Percent Effect” value was 0.5317%. In the case of `Cc1ccc(S(=O)(=O)N2CCCC(c3n[nH]cc3C(=O)N(C)C)C2)cc1` (stereo not given), the “Percent Effect” value was found to be 125.7%. For `COC(=O)c1ccc(NC2CCN(CC(F)(F)F)C2=O)cc1C` (stereo not given) the value was 4.628%.
